Shown are actives, neighbours in structure and some others; about 0.54% of the full set was active somewhere.
IDH1 R132H inh – qHTS for Inhibitors of mutant isocitrate dehydrogenase 1 (IDH1): qHTS; IDH1-R132H enzyme, NADPH consumption, diaphorase/resazurin fluorescence; 0.093% of 390,000 active; Potency, µM (titrated, usually from 76.6 µM), for the others: at the top dose activity change, negative = inhibition, hits mostly inhibitors; Isocitrate dehydrogenase [NADP] cytoplasmic (Homo sapiens), O75874; active = well fitted inhibition curve with a large enough effect; inconclusive = small, poorly fitted or top-dose-only effect; inactive = no such curve, though single readings can be large or run the other way; also: potency is read from the fitted curve at half-maximal effect; % is scaled to controls: 0 for no effect and ±100 for the full control effect; nearly all actives have a fitted effect of over 65% in size
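IDH1-R132H (0.5 ug/mL dispensed) in pH 7.5 Tris buffer was preincubated 30 min with compound, then given a substrate mix of 0.016 mM NADPH and 2 mM alpha-KG for 80 min at room temperature; remaining NADPH was read by diaphorase/resazurin fluorescence.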
MLL CXXC-DNA inh – qHTS Fluorescence Polarization Assay for Inhibitors of MLL CXXC domain - DNA interaction; Histone-lysine N-methyltransferase 2A (Homo sapiens), Q03164; Potency, µM (series often up to 115 µM), for inactives: at the highest dose activity change, negative = inhibition, usual class: inhibitors; MLL-CXXC / FITC-HOXA9 DNA fluorescence polarization; 0.037% of 290,000 active; active = well fitted inhibition curve with a large enough effect in the polarisation, with a control signal flat, not every such curve was filed as active; inconclusive = small, poorly fitted or top-dose-only effect, or effect the other way, or a change in a side signal; inactive = no such curve, though single readings can be large or run the other way; the % refers to the polarisation; also: potency is read from the fitted curve at half-maximal effect
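Purified MLL-CXXC (added from a 7 uM solution) was preincubated 5 min at ambient with pinned compounds in 50 mM Tris-HCl pH 7.5, 50 mM NaCl, 1 mM DTT, 0.05% BSA. Fluorescein-labeled HOX-A9 DNA (50 nM solution) followed, 30 min, then polarization read.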
LDHA inh – qHTS assay for inhibitors of human lactate dehydrogenase; purified LDHA, NADH/diaphorase-resazurin fluorescence; active compounds read low; activity change, % (values are at about 110 or 230 µM); 0.15% of 480,000 active; AID 1347041, 2019; in the data active = activity change below about -30%; inconclusive = mostly about -25% to -30%;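 also: plate controls were DMSO wells for no effect and wells without enzyme for full effect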
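Human LDH5 (2 nM) was incubated with 0.06 mM NADH and 0.2 mM pyruvate for 5 min at room temperature in Tris pH 7.4. Remaining NADH was coupled through diaphorase/resazurin, and resorufin fluorescence was read at 0 and 20 min.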
Menin-MLL FL inh – qHTS Assay for Inhibitors Targeting the Menin-MLL Interaction in MLL Related Leukemias: Competition With Fluorescein Labeled MLL-derived Peptide. FP activity change, % at 61.4 µM. Fluorescence polarization, fluorescein-MLL peptide displacement from menin. 290,000 tested, under 10 active; active = well fitted curve in the direction sought with a large enough effect in the polarisation, not every such curve was filed as active; inconclusive = small, poorly fitted or top-dose-only effect, or effect the other way, or a change in a side signal; inactive = no such curve, though single readings can be large or run the other way; the % refers to the polarisation; also: % of control where 0% means no effect
pAkt inh – HTS Assay for Inhibitors of Akt Phophorylation: Primary Screen; Neuro2A IGF-stimulated pAkt S473 HTRF, 20 min; active compounds read low; activity change, % for hits at 50 µM; 0.32% of 360,000 active; AID 651550, 2012; in the data active = activity change below about -80%; inconclusive = mostly about -51% to -80%; also: % is scaled to controls: 0 for no effect and ±100 for the full control effect
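Single-point screen (50 µM final compound) in Neuro2A cells stimulated 20 min with 6 nM IGF at 37 deg C. After lysis, Ser473-phosphorylated Akt read by HTRF (ex 330 nm, em 615/665 nm) as the 665/615 ratio.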
Menin-MLL TR inh – qHTS Assay for Inhibitors Targeting the Menin-MLL Interaction in MLL Related Leukemias: Competition With Texas Red Labeled MLL-derived Mutant Peptide | AID 1768, 2009 | 0.23% of 270,000 active | Potency, µM (series often up to 61.6 µM), without a hit: top-dose FP activity change, negative = inhibition, usual class: inhibitors | O00255 | Menin + Texas Red MLL mutant peptide, fluorescence polarization; active = well fitted inhibition curve with a large enough effect in the polarisation, with a control signal flat, not every such curve was filed as active; inconclusive = small, poorly fitted or top-dose-only effect, or effect the other way, or a change in a side signal; inactive = no such curve, though single readings can be large or run the other way; the % refers to the polarisation; also: potency is read from the fitted curve at half-maximal effect; % of control where 0% means no effect
Target sequence (O00255 whole entry, looked up): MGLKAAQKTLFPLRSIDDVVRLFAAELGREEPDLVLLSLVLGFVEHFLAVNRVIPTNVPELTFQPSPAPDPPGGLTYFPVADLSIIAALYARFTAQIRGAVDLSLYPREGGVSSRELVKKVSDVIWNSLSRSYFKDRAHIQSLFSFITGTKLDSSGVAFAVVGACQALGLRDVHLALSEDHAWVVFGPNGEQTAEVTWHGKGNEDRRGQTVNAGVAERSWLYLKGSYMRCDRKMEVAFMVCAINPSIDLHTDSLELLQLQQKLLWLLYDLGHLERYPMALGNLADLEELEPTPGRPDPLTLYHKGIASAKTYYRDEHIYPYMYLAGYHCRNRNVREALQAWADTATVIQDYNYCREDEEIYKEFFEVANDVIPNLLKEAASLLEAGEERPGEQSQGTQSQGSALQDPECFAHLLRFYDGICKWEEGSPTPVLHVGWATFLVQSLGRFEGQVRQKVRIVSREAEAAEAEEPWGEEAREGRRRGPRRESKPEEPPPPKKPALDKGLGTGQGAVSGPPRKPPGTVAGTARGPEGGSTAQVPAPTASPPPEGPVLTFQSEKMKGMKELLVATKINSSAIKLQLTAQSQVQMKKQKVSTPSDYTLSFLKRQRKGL
Numbers without * were called inactive; i = inactive; ? = inconclusive; · = no result shown; [ ] = remark or other dose.

SMILES	IDH1 R132H inh	MLL CXXC-DNA inh	LDHA inh	Menin-MLL FL inh	pAkt inh	Menin-MLL TR inh
CC(Oc1ccc2ccc(=O)oc2c1)C(=O)Nc1ccc(N2CCOCC2)cc1 (configuration not stated)	·	·	-8	·	·	·
Fc1ccc(C2=CC(c3c(F)cccc3Cl)n3nnnc3N2)cc1 (configuration not stated)	·	·	2	·	·	·
Cn1c(SCC(=O)NCc2ccco2)nnc1-c1ccccc1	1%	3%	-6	1	i	-3%
CSc1ccccc1NC(=O)CNCCCN1CCOCC1	14%	-15%	-36*	2	i	·
Cc1cc(C)cc(-n2nnnc2SCC(=O)Nc2nc(-c3ccc(F)cc3)cs2)c1	0%	23%	-6	-1	i	35µM*
O/N=C/c1cn(Cc2ccccc2)c2ccccc12	·	·	7	·	·	·
CCOC(=O)c1cnn(-c2cc(C)nc3c(-c4ccc(Cl)cc4Cl)c(C)nn23)c1N	·	·	-2	·	·	·
CC(=O)Nc1ccc(C2=NNC(=Nc3cccc(S(=O)(=O)N(C)C)c3)SC2)cc1	41µM*	0%	3	-3	i	?
O=S(=O)(c1ccc(Oc2ccc(Br)cc2)cc1)N1CCOCC1	1%	-3%	-3	-5	-113%*	-14%
NS(=O)(=O)c1cc(Br)c2c(c1)S(=O)(=O)NCN2	-4%	·	-37*	·	i	·
Cc1[nH][nH]c(=O)c1C(c1ccc(-c2ccc(F)cc2)o1)c1c(C)[nH][nH]c1=O	4%	-14%	5	2	i	?
CCCn1c(NC(=O)c2ccc(Br)cc2)nc2ccccc21	6%	-12%	-6	-1	-87%*	-3%
Cn1c2ccccc2c(=O)c2c(=O)n(-c3ccc(F)cc3)c(-c3cccs3)nc21	-16%	3%	10	5	i	·
COc1cc2ccccc2cc1C(=O)Nc1nnc(C2CCCCC2)s1	·	·	1	·	·	·
Nc1c(C(=O)Nc2cc(Cl)cc(Cl)c2)sc2nc(-c3ccncc3)ccc12	·	·	-32*	·	·	·
CSc1nc(C(F)(F)F)cc(=O)[nH]1	·	·	4	·	·	·
CCCNC(=O)c1cccc(NC(=O)Nc2ccccc2)c1	·	·	-2	·	·	·
COc1ccc2oc(=Nc3ccc(C(=O)O)cc3)c(C(=O)NCc3ccco3)cc2c1	?	11%	0	2	i	8%
CCOc1ccc(CNC(=O)CCn2c(=O)oc3ccccc32)cc1OC	1%	-5%	-6	7	-105%*	18%
COc1ccc(OC)c(NS(=O)(=O)c2ccc(N3CCCC3=O)cc2)c1	2%	-5%	-4	3	-115%*	-13%
COc1ccc(CNc2ccc(N3CCOCC3)cc2)cc1	3%	-2%	8	4	i	-6%
Nc1c(C(=O)Nc2ccc(Cl)c(Cl)c2)sc2nc(-c3cccnc3)ccc12	·	17%	·	8	·	4%
COc1nc(-c2ccccc2)ccc1-c1noc(-c2cccnc2)n1	9%	-5%	1	4	i	6%
CCOC(=O)c1cc(-c2ccc(/C=N\n3cnnc3)o2)ccc1Cl	0%	3%	-9	0	·	17%
Cc1cc(=O)[nH]c(SCn2nnc3ccccc3c2=O)n1	7%	17%	3	2	-99%*	-1%
SMILES	IDH1 R132H inh	MLL CXXC-DNA inh	LDHA inh	Menin-MLL FL inh	pAkt inh	Menin-MLL TR inh
CC(C)(C)C1=Nn2c(nnc2-c2ccccn2)SC1	0%	-3%	2	5	-111%*	1%[11.7 µM]
Cc1ccc(/C=C2\C(=O)ON=C2c2ccccc2)o1	8%	-1%	0	0	i	-1%
CSc1ccc(CN2CCC(N3CC(C)OC(C)C3)CC2)cc1 (configuration not stated)	4%	-8%	-24	0	i	5%
Cc1ccc(NC(=O)CCc2c[nH]c3ccccc23)cc1C	·	·	-6	·	·	·
COc1ccccc1-c1cc(NC(=O)COCC2CC2)n[nH]1	·	·	5	·	·	·
COc1ccc(OC)c(-n2c3c(cc(-c4nc(-c5ccc(Cl)cc5)cs4)c2=O)C(=O)CC(C)(C)C3)c1	1.3µM*	·	2	·	·	·
Cc1nc2cc(F)ccc2cc1C(=O)NCC1CCCCC1	·	·	4	·	·	·
Cc1ccc(NC(=O)CN(C)S(=O)(=O)c2ccc(C(=O)N3CCOCC3)s2)c(Cl)c1	·	·	0	·	·	·
CCN(CC)CCCNC(=O)c1[nH]c(C)c(C(=O)NC2CCCCC2)c1C	2%	1%	-5	4	-83%*	·
CN(C)c1ccc(-c2nc3cnccn3c2NC2CCCC2)cc1	·	·	2	·	·	·
CC(C)NC(=O)c1cccc(Cl)c1	·	·	5	·	·	·
O=C1CC(=O)N(Cc2ccco2)C(=S)N1	-4%	7%	-36*	?	i	49%
CCCCn1cnc2c(c(-c3ccccc3)c(-c3ccccc3)n2Cc2ccco2)c1=N	-5%	1%	-10	1	i	·
CC(=O)Nc1ccc(C)cc1S(=O)(=O)N1CCCCCC1c1sccc1C (configuration not stated)	·	·	4	·	·	·
Cc1ccc(CNc2ccc(O)cc2)cc1	8%	·	20	4	i	18µM*
CC(C)=CCc1c2c(c3occ(-c4ccc(O)cc4)c(=O)c3c1O)C=CC(C)(C)O2	-4%	-8%	3	-2	i	?
Cc1c(C#N)c2ncnc(N)c2n1-c1ccccc1	7%	4%	-7	1	-104%*	1%
Cc1noc(NS(=O)(=O)c2ccc(NC(=O)CC34CC5CC(CC(Br)(C5)C3)C4)cc2)c1C	-7%	-16%	-46*	3	i	-10%
COc1ccc(C(=O)c2c(N)sc3c2CCN(C)C3)cc1	-1%	?	0	?	i	14µM*
O=C1CN(C(=O)COC(=O)C23CC4CC(CC(C4)C2)C3)c2ccccc2N1	·	·	1	·	·	·
Cc1cnc(Nc2nc3ccccc3o2)nc1C(=O)Nc1cccc(C(F)(F)F)c1	-10%	1%	-4	-1	-95%*	-12%

Compound activity deposited in PubChem by National Center for Advancing Translational Sciences (NCATS).
